Test [1] concerns the target T1, Serine/threonine-protein kinase TAO2 (Homo sapiens) (UniProt Q9UL54).
T1 sequence (whole entry): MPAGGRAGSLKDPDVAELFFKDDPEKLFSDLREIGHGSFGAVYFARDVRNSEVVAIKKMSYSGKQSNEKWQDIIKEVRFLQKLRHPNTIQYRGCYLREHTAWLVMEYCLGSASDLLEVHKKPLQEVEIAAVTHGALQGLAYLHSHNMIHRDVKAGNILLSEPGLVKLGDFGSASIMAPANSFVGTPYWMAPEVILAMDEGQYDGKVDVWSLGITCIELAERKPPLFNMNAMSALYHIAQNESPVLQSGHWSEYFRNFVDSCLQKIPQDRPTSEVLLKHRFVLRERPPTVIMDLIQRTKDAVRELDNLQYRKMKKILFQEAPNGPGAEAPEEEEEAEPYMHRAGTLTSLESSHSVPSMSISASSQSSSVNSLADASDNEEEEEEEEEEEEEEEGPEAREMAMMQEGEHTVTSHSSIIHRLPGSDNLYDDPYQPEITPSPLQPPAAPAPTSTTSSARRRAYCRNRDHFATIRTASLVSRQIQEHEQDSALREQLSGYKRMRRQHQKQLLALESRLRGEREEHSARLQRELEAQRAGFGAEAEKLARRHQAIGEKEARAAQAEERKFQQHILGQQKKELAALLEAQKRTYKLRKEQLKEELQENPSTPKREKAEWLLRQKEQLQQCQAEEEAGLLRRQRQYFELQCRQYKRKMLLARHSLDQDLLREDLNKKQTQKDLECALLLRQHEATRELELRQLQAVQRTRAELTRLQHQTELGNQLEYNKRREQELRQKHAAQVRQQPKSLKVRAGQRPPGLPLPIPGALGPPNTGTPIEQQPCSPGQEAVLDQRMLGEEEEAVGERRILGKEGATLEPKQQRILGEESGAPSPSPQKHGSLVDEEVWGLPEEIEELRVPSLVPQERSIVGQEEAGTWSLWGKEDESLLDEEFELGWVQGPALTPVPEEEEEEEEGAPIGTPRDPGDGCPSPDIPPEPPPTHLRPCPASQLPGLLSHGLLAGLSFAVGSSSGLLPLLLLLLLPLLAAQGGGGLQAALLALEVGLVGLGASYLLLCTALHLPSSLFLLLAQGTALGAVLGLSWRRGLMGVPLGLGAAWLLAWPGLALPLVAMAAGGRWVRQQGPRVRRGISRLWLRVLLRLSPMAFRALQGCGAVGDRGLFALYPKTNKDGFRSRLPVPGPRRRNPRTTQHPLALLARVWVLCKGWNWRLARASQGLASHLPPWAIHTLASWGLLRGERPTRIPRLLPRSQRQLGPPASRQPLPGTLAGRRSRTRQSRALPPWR
The conditions noted are these: at 1 µM.

The target in test [2] is T1, Serine/threonine-protein kinase TAO2 (Homo sapiens). Conditions: at 10 µM.
Test [3] addresses T2, Serine/threonine-protein kinase TAO3 (Homo sapiens) (UniProt Q9H2K8).
T2 sequence (whole entry): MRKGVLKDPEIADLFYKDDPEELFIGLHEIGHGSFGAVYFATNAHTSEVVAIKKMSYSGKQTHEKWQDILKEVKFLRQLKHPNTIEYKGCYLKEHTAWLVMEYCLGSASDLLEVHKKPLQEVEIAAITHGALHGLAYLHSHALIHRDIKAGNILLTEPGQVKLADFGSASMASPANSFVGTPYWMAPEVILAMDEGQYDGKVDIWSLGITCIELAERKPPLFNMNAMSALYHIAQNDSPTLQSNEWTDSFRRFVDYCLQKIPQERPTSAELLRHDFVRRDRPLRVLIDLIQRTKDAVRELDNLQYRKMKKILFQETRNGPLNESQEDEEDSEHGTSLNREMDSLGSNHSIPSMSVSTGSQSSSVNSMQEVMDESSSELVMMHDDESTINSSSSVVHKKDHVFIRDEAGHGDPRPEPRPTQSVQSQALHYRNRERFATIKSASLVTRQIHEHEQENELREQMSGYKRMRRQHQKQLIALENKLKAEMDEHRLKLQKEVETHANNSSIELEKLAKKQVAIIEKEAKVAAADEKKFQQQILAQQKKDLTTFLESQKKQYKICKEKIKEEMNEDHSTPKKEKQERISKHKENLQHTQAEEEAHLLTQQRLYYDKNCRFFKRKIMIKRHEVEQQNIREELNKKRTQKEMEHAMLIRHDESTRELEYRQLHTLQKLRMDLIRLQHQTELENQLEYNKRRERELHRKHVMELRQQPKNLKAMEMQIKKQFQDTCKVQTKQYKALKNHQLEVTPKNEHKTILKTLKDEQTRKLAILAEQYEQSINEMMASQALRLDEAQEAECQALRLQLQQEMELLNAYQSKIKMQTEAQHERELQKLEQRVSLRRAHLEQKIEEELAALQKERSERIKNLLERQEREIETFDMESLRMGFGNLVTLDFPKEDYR
Conditions: at 1 µM.

Test [4] addresses T2, Serine/threonine-protein kinase TAO3 (Homo sapiens). Conditions: at 10 µM.
The target of test [5] is T3, Serine/threonine-protein kinase TBK1 (Homo sapiens) (UniProt Q9UHD2).
T3 sequence (whole entry): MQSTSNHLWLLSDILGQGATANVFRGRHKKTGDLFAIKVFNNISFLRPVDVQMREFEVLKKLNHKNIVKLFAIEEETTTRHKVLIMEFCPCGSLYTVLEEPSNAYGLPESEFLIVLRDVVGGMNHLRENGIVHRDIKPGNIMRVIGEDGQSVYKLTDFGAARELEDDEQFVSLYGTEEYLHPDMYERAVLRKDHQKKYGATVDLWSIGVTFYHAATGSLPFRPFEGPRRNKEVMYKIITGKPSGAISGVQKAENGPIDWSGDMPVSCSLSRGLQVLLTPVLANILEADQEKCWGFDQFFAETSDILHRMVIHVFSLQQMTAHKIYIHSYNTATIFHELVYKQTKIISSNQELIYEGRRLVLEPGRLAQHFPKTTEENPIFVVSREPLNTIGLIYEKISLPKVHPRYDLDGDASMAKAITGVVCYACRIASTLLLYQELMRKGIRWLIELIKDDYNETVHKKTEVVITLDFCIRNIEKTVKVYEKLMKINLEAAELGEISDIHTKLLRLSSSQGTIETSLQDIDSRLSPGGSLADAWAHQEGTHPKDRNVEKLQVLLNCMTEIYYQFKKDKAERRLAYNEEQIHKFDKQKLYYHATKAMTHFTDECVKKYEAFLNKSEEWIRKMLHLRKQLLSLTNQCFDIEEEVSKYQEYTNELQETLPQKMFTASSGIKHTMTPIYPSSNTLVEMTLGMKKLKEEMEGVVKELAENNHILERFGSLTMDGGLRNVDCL
Conditions: at 1 µM.

Test [6] deals with T3, Serine/threonine-protein kinase TBK1 (Homo sapiens). The conditions noted are these: at 10 µM.
Test [7] addresses T4, TGF-beta receptor type-1 (Homo sapiens) (UniProt P36897).
T4 sequence (whole entry): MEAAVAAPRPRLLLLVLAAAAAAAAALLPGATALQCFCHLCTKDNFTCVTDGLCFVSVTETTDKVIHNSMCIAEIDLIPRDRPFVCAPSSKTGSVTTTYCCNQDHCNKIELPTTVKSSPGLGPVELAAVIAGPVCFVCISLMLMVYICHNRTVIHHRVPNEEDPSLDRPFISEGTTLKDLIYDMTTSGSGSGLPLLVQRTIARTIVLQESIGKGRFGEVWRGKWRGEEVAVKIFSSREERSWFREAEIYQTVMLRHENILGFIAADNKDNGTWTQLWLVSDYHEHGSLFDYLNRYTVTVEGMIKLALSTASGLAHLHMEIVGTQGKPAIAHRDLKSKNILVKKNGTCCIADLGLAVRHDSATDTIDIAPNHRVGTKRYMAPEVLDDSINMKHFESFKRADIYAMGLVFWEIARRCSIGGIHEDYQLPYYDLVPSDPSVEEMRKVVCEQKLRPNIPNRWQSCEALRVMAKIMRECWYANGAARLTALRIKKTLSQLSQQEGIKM
Conditions: at 1 µM.

Test [8] concerns the target T4, TGF-beta receptor type-1 (Homo sapiens). Conditions: at 10 µM.
Test [9] deals with Insulin-like growth factor 1 receptor (Homo sapiens) (UniProt P08069). The conditions noted are these: at 1 µM.
Insulin-like growth factor 1 receptor (Homo sapiens), sequence (P08069 31-736 limits assumed): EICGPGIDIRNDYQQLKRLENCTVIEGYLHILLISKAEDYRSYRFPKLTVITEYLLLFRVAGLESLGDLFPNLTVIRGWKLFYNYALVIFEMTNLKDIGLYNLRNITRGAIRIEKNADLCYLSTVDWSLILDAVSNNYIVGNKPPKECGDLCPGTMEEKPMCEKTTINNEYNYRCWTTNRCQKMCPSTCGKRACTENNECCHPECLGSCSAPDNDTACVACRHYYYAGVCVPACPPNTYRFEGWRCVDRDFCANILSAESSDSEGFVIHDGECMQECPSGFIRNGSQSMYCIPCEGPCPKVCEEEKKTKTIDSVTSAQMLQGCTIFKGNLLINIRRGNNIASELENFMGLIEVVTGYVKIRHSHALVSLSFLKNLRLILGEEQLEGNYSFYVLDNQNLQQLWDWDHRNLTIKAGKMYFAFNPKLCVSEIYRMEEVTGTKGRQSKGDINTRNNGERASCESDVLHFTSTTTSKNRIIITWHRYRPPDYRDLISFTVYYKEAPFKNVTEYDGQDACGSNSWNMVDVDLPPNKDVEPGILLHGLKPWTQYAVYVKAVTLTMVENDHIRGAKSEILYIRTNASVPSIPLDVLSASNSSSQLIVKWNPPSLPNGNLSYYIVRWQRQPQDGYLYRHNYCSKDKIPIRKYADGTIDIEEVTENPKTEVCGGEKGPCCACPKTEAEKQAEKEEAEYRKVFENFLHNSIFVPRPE
Insulin-like growth factor 1 receptor (Homo sapiens), sequence (P08069 741-1367 limits assumed): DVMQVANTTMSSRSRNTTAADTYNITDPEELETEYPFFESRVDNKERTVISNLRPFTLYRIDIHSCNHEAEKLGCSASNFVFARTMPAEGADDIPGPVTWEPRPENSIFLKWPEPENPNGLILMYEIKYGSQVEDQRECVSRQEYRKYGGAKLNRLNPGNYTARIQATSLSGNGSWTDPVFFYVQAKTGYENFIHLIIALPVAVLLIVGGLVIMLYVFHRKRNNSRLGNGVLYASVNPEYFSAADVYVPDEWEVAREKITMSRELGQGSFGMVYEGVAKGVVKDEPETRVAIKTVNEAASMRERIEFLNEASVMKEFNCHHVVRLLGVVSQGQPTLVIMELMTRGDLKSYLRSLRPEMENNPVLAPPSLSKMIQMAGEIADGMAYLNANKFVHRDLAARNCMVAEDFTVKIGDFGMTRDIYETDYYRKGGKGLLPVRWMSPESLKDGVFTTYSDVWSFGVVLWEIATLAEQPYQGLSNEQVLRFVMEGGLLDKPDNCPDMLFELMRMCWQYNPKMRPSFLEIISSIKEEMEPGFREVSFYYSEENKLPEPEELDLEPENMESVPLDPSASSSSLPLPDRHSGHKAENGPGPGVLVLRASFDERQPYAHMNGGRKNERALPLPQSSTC
The target is the same in test [10]. Conditions: at 10 µM.
Test [11] concerns the target T5, Inhibitor of nuclear factor kappa-B kinase subunit alpha (Homo sapiens) (UniProt O15111).
T5 sequence (whole entry): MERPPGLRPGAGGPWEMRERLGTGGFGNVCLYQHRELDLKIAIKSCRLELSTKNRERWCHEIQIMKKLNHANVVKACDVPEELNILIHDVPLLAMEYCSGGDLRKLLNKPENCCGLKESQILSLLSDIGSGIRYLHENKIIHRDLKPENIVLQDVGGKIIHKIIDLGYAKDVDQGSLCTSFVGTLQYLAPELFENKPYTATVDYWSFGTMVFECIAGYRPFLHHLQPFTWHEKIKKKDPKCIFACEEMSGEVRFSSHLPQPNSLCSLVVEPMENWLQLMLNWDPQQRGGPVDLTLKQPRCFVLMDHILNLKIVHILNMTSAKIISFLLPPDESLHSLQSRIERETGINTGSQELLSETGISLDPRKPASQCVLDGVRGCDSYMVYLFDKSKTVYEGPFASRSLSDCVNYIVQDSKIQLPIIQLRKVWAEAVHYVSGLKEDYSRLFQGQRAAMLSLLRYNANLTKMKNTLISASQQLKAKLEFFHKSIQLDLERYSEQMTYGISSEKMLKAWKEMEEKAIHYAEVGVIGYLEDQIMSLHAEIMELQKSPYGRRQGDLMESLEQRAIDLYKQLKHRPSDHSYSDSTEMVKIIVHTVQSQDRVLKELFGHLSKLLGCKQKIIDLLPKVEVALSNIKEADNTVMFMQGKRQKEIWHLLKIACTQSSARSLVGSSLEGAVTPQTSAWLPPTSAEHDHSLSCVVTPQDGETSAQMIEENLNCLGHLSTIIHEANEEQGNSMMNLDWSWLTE
The conditions noted are these: at 1 µM.

In test [12] the target is T5, Inhibitor of nuclear factor kappa-B kinase subunit alpha (Homo sapiens). Conditions: at 10 µM.
Test [13] deals with T6, Inhibitor of nuclear factor kappa-B kinase subunit beta (Homo sapiens) (UniProt O14920).
T6 sequence (whole entry): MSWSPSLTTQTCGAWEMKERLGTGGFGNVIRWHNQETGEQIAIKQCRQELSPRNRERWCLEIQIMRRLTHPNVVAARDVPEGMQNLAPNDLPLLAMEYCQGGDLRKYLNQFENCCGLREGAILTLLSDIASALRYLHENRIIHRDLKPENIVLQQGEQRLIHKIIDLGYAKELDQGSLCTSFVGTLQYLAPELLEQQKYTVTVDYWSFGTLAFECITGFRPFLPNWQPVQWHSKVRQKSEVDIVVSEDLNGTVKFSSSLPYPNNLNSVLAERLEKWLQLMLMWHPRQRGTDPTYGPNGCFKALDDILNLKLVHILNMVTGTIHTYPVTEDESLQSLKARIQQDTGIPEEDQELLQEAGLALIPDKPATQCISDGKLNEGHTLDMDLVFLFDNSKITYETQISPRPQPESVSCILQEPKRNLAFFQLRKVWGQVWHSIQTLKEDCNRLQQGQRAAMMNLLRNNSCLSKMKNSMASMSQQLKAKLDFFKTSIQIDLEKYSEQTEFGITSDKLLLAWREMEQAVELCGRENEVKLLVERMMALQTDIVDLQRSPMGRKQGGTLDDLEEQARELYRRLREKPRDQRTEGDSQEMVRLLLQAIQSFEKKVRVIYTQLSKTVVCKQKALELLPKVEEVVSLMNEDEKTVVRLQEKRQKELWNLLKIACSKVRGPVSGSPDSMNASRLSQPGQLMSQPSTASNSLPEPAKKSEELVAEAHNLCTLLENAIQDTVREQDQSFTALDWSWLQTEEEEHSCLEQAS
Conditions: at 1 µM.

The target in test [14] is T6, Inhibitor of nuclear factor kappa-B kinase subunit beta (Homo sapiens). The conditions noted are these: at 10 µM.
Test [15] deals with Insulin receptor (Homo sapiens) (UniProt P06213). The conditions noted are these: at 1 µM.
Insulin receptor (Homo sapiens), sequence (P06213 28-758 limits assumed): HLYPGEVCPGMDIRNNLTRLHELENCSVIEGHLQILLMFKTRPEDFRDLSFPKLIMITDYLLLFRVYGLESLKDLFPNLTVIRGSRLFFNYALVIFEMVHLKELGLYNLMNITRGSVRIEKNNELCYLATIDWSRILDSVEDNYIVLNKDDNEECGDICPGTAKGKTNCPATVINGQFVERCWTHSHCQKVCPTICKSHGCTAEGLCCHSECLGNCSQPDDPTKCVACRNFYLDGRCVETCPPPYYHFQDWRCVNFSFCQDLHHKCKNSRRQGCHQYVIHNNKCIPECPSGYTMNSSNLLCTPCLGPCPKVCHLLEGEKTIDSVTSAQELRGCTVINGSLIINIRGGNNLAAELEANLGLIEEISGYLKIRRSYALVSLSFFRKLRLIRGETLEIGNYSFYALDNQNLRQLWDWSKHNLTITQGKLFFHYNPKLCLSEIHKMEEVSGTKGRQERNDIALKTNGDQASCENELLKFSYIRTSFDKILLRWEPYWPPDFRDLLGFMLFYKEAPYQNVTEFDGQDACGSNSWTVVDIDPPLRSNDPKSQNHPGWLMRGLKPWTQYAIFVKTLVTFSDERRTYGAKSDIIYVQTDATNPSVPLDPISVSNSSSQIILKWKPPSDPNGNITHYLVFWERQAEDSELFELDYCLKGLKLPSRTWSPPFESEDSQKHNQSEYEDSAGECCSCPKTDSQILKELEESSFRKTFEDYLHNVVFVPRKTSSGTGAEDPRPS
Insulin receptor (Homo sapiens), sequence (P06213 763-1382 limits assumed): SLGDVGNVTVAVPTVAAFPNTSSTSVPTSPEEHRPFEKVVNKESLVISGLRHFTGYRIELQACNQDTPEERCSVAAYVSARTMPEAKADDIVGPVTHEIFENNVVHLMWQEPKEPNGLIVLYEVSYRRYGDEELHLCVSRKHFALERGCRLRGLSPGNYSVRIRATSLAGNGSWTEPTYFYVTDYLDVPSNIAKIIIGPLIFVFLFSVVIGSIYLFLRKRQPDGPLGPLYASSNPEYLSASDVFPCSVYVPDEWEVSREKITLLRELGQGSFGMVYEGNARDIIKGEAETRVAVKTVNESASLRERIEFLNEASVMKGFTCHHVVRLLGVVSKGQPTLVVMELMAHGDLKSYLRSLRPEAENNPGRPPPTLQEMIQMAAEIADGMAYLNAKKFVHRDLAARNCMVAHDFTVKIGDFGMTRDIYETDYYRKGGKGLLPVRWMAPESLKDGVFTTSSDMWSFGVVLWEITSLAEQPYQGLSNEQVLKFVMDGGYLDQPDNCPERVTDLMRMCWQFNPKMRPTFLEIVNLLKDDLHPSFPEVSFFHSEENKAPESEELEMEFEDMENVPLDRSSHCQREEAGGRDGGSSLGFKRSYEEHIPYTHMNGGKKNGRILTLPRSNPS
Test [16] shares this target. Conditions: at 10 µM.
Test [17] has the same target. Conditions: at 1 µM. This is another data set of the same source.
Test [18] has the same target. Conditions: at 10 µM. This is another data set of the same source.
For test [19], the target named is Interleukin-1 receptor-associated kinase 1 (Homo sapiens) (UniProt P51617). The conditions noted are these: at 1 µM.
Interleukin-1 receptor-associated kinase 1 (Homo sapiens), sequence (P51617 whole entry, looked up): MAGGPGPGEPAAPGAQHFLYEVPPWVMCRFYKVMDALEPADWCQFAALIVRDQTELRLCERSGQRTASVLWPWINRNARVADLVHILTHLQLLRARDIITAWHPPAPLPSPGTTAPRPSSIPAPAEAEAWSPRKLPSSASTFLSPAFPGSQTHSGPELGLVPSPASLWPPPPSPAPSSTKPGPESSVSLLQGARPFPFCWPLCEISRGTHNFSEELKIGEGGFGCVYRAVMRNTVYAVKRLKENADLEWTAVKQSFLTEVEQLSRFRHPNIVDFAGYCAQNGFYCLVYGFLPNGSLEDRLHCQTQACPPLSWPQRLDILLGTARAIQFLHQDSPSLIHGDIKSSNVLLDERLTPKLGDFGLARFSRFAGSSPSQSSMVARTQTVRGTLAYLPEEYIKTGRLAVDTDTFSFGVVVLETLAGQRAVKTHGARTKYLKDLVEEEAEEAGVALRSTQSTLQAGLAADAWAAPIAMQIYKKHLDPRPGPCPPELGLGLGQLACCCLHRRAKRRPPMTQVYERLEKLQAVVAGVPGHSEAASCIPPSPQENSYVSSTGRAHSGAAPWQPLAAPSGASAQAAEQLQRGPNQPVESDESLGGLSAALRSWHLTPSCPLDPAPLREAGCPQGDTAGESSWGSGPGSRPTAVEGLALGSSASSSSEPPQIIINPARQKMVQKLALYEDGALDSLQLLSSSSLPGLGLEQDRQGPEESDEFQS
Test [20] shares this target. Conditions: at 10 µM.

In ChEMBL document CHEMBL2218924, “A broad activity screen in support of a chemogenomic map for kinase signalling research and drug discovery” (Biochem J, 2013) one finds residual activity data, which are given here for three compounds.

For the compound `COc1cc2ncnc(Nc3ccc(OCc4ccccc4)cc3)c2cc1OC`, the residual activity in test [1] is 104%; in [2], 90%; in test [3], 107%; in test [4] it was 93%; in test [5], 92%; in test [6], 71%. Further, the residual activity in [7] was determined as 102%; in test [8], 100%; in [9] it was 108%; in [10], 104%; in test [11], 105%; in [12] it was 99%. Moreover, the residual activity is 117% in test [13]; 103% in test [14]; 115% in test [15]; 98% in [16]; 102% in test [17]; 104% in test [18]. In addition, the residual activity was 81% in test [19] and 102% in test [20].
As to `CN[C@@H]1C[C@H]2O[C@@](C)([C@@H]1OC)n1c3ccccc3c3c4c(c5c6ccccc6n2c5c31)C(=O)NC4`, the residual activity in test [6] turned out to be 0%; in test [7], 79%; in test [8], 30%.
As to `CCc1nc(-c2ccc(OC)cc2)[nH]c1-c1ccncc1`, the residual activity in test [5] came to 108%; in [9], 104%; in [10], 107%; in test [11] it was 100%; in test [12], 104%; in test [13], 119%. In [14], the residual activity turned out to be 112%.

A word on the residual activity: it is the signal under treatment as a percentage of the control signal.
